High-throughput results from PubChem BioAssay.
Tau FP inhib: tau fibrillization inhibition (FP) | P10636 | K18 P301L tau heparin fibrillization, Alexa594 FP, 6 h | Potency, µM (series often up to 57.7 µM), actives largely listed as inhibitors | actives 0.39% (n = 280,000) | AID 1468; note: nearly all actives have a fitted effect of over 55% in size
Target sequence (P10636 561-689 P618L limits assumed): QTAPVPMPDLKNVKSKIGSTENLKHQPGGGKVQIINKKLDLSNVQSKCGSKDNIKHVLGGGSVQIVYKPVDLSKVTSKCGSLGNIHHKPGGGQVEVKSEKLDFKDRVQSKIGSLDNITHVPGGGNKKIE
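Steps: dispense K18 P301L tau (15 uM plus 0.24 uM Alexa 594 tracer, final) in pH 7 sodium acetate; add compound; add heparin (20 uM final); incubate 6 hr, 37 C; add ThT (30 uM final); after 1 hr ambient, read FP.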
Tau fibril ThT: tau fibrillization inhibition (ThT binding) | P10636 | Potency, µM (doses to about 57.4 µM), hits mostly inhibitors | recombinant tau K18 P301L, heparin-induced fibrillization, ThT fluorescence | actives 2.1% (n = 270,000); note: nearly all actives have a fitted effect of over 55% in size
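In this qHTS, human K18 P301L tau is incubated with compound and heparin for 6 hr at 37 C, and Thioflavin T fluorescence then reports fibril load.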
KDM4E inh: blocks human JMJD2E demethylase activity | Potency, µM (top dose mostly 57.1 µM), most hits filed as inhibitors | B2RXH2 | actives 1.6% (n = 230,000) | JMJD2E catalytic domain, FDH-coupled NADH fluorescence (FDH is formaldehyde dehydrogenase) | AID 2147; active = well fitted inhibition curve with a large enough effect, not every such curve was filed as active; inconclusive = small, poorly fitted or top-dose-only effect, or another doubt; inactive = no such curve, though single readings can be large or run the other way; note: nearly all actives have a fitted effect of over 50% in size
Target sequence (B2RXH2 1-337 limits assumed): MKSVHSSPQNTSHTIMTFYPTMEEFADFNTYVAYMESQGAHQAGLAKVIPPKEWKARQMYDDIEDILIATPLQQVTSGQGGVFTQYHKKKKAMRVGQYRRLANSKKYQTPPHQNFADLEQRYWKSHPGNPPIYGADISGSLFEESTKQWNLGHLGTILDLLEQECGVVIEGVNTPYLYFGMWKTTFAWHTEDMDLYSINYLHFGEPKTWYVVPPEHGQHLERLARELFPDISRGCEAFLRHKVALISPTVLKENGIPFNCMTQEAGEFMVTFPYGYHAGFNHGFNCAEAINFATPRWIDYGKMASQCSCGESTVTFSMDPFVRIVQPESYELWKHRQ
Tau fluor counter: counter-screen for tau fibril formation inhibitors; tau K18 P301L Alexa594 fluorescence, heparin fibrillization; Potency, µM (titrated, usually from 57.7 µM); actives 0.93% (n = 280,000); AID 1463; note: nearly all actives have a fitted effect of over 55% in size
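Human tau K18 P301L (15 uM unlabeled, 0.24 uM Alexa 594-labeled) in 100 mM sodium acetate pH 7 with 20 uM heparin, 6 hr at 37 C. ThT 30 uM added, 1 hr ambient; Alexa 594 FP and total fluorescence read at 555/632 nm.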
CBFb RUNX1 block: CBF-beta/RUNX1 interaction disruption | Q01196+Q13951 | AlphaScreen CBFb-His/RUNX1-biotin binding, biochemical | Potency, µM (titrated, usually from 59.8 µM), usual class: inhibitors | 230,000 tested, under 10 active
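CBF-beta (His) and RUNX1 (biotin), 30 nM each; 20 min preassociation; + compound, 15 min; + beads 50 ng each (Ni, streptavidin), 90 min; RT; AlphaScreen read.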
Lamin A splicing: modulators of lamin A splicing | HeLa LMNA splicing GFP/RFP minigene ratio, 48 h | Potency, µM (highest dose often 46.1 µM), most hits filed as inhibitors | actives 0.01% (n = 200,000) | AID 1487; active = well fitted inhibition curve with a large enough effect in the signal ratio, with a control signal flat, not every such curve was filed as active; inconclusive = small, poorly fitted or top-dose-only effect, or effect the other way, or a change in a side signal; the % refers to the signal ratio
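S3 HeLa stable clones carrying a lamin A-EGFP splicing minigene plus DsRed2 were seeded at 600 cells/well in Opti-MEM with 2% FBS, pin-dosed and incubated 48 h at 37°C. Acumen cytometry (488 nm) gave the GFP/RFP total-intensity ratio.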
A number is an active result; - = inactive; ? = inconclusive; . = no result shown; [ ] = remark or other dose. An excerpt weighted towards active compounds, which were near 3.2% of everything screened. Unless noted, calls come from the whole dose curve; as a rule, active = well fitted curve in the direction sought with a large enough effect; inconclusive = small, poorly fitted or top-dose-only effect, or another doubt; inactive = no such curve, though single readings can be large; an effect the other way counts as inactive or inconclusive.

SMILES	Tau FP inhib	Tau fibril ThT	KDM4E inh	Tau fluor counter	CBFb RUNX1 block	Lamin A splicing
Cc1ccc(C(=O)O)cc1N=Cc1cc(Br)cc(Br)c1O	-	14µM	?	-	-	-
COC(=O)c1ccc(/C=C(\C#N)c2nc3ccccc3s2)cc1	-	7.94µM	-	?	-	-
CCCC(=O)N1CCN(c2ccc([N+](=O)[O-])c(NC(C)c3ccccc3)c2)CC1 (centres undefined)	-	14.1µM	-	-	-	-
CC(=O)OCCN1C(=O)c2c(C)nc3ccc(S(=O)(=O)N4CCOCC4)cc3c2C1=O	.	.	.	.	-	.
CCOC(=O)c1cnc(SC2CCc3ccccc3C2=O)nc1N (centres undefined)	?	28µM	-	?	-	-
CCCC(Oc1ccc(Br)cc1)c1nc2c3cc(OC)c(OC)cc3nc(=S)n2[nH]1 (centres undefined)	?	-	-	16µM[quencher]	-	.
CCOc1ccc(NC(=S)Nc2ccc3nsnc3c2)cc1	?	2.5µM	-	14µM[quencher]	-	-
CCc1ccc(CNC(=O)c2cc(=O)[nH]c3ccc(S(=O)(=O)N4CCCCC4)cc23)cc1	-	-	.	-	.	-
CC1=CC(C)(C)Nc2ccc(Cc3ccc4c(c3)C(C)=CC(C)(C)N4)cc21	-	?	?	?	-	.
COc1ccc(CN2CCC(N(CCc3ccccc3)Cc3ccccc3)CC2)c(OC)c1	-	-	28µM	-	-	.
CC1=CC(C)(C)Nc2ccc(OC(=O)c3ccco3)cc21	-	?	-	-	-	?
O=C(N/N=C/c1cccc([N+](=O)[O-])c1)c1cccs1	-	?	-	-	-	-
CCN1C(=O)/C(=C2\C=Cc3cc(C)ccc3N2CC)OC1=S	-	?	-	-	-	-
O=[N+]([O-])c1ccc(Sc2cccc[n+]2[O-])c2nonc12	?	5µM	-	13µM[quencher]	?	.
CCOC(=O)c1c(NC(=O)c2nc(S(C)(=O)=O)ncc2Cl)sc(C(C)=O)c1C	?	22µM	.	?	.	.
C=CCCn1c(Cl)c(C#N)sc1=O	.	.	.	.	-	.
O=C(O)c1ccccc1NCc1ccco1	-	-	?	-	-	.
O=C(CNC(=O)c1ccccc1)NC1(C(=O)NC2CCCC2)CCCCC1	?	-	-	2.8µM[quencher]	-	-
CCCCN(C)CC(O)Cn1cc(/C=C/C(=O)c2ccc(OCC)cc2)c2ccccc21 (centres undefined)	-	11µM	.	?	.	.
O=C(NCCO)c1ccccc1O	-	-	?	-	-	-
COc1ccc(-c2cc(C)no2)cc1S(=O)(=O)N1CC(C)Oc2ccccc21 (centres undefined)	?	-	.	?	.	.
CCOC(=O)c1c(C)c(C(=O)NCCc2ccc(OC)cc2)c(C)n1CC	-	-	.	-	.	.
Cc1ccc(NC(=O)CN2C(=O)c3ccccc3Sc3ccc(C(=O)N4CCOCC4)cc32)c(Cl)c1	-	-	.	-	.	?
COc1ccccc1NC(=O)N1CC=C(c2c[nH]c3ccccc23)CC1	-	?	.	?	.	.
O=C(O)c1ccc(N2C(=O)c3cccc4c(C(=O)O)ccc(c34)C2=O)cc1	-	-	28µM	-	?	.
O=C(NC1=C(Nc2ccc(F)cc2)C(=O)c2ccccc2C1=O)c1ccc(Cl)cc1	-	?	-	-	-	-
CCOc1cccc(/C=C2\NC(=S)N(c3ccccc3)C2=O)c1O	-	14.1µM	-	?	-	.
Cc1oc(C)c2c(=O)ccc3c(c12)OC(N)=C(C#N)C3c1ccccc1 (centres undefined)	?	25µM	?	?	-	-
O=S(=O)(Nc1cccc(F)c1)c1ccc2[nH]c3c(c2c1)CCCCC3	?	?	.	8.9µM[quencher]	.	?
